# GLA inh pH 4.5: alpha-galactosidase A (human) inhibition, pH 4.5 | activity change, negative = inhibition, % at 105 µM | P06280 | 230,000 tested, under 10 active | AID 1467 | purified enzyme, 4-MU-alpha-Gal fluorescence, pH 4.5
# Target sequence (P06280 whole entry, looked up): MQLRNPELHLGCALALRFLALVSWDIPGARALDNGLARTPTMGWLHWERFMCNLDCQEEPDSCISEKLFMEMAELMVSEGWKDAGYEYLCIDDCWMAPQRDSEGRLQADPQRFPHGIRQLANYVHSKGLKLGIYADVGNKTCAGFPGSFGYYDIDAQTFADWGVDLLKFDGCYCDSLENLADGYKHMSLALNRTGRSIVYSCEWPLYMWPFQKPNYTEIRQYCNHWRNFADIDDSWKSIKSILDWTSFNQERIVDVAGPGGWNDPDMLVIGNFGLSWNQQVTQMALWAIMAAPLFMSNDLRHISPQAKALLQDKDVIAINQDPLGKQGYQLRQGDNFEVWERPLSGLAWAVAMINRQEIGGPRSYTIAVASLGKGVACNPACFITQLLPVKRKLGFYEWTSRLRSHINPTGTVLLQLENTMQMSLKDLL
# ERK EGF inh: blocks ERK signaling stimulated by EGF; actives 0.41% (n = 130,000); Potency, µM (doses to about 11.5 µM), actives largely listed as inhibitors; AID 1454; HEK293-V1b, EGF-stimulated phospho-ERK AlphaScreen; note: nearly all actives have a fitted effect of over 55% in size
#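 After overnight plating in 1% FBS, HEK293-V1b cells received test compound for half an hour, then a 5 min pulse of EGF (25 nM); ERK phosphorylation in lysates was read by bead-based AlphaScreen.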
# aGal spleen mod: alpha-galactosidase A (human) modulation; P06280; human spleen homogenate, 4MU-alpha-Gal fluorescence, 40 min; Potency, µM (top dose mostly 80 µM), hits mostly inhibitors; actives 0.008% (n = 240,000); AID 2107
#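 Fluorogenic readout (Ex 365/Em 440 nm) of 4-methylumbelliferone released from 1 mM 4-MU-alpha-galactoside by spleen homogenate, 40 min at 37C, pH 5.0. Data normalized to no-enzyme and enzyme controls; Hill-equation AC50 from compound titrations.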
# HttQ103 aggreg: inhibitors of mutant huntingtin aggregate formation in PC12 cells; PC12 HttQ103-GFP aggregates, Acumen cytometry, 40 h; Potency, µM (top dose mostly 46.1 µM), usual class: inhibitors; actives 1.1% (n = 220,000); AID 1688; note: nearly all actives have a fitted effect of over 60% in size
#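 Huntingtin Q103 exon 1–GFP aggregates in induced PC12 cells (100 nM tebufenozide) were quantified by cytometry from lysates, with compounds dosed in titration.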
# HTT cytoprotect: protects HTT-Q103 PC12 cells, measured by ATP | PC12 HTT-Q103 induced, cytoprotection, ATP luminescence, 40 h | Potency, µM (top dose mostly 56.4 µM), hits mostly activators | actives 0.14% (n = 230,000); note: nearly all actives have a fitted effect of over 45% in size
#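 Compounds added alongside 100 nM tebufenozide, which induces toxic Q103 huntingtin exon 1-GFP in stable PC12 cells; surviving cells quantified by luminescent ATP measurement. Medium: phenol red-free DMEM, 5% equine and 5% calf serum.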
# Numbers stand for hits; - = inactive; ? = inconclusive; . = no result given; ! = not active in a repeat; [ ] = another dose, or the depositor's remark. Compounds with a hit are over-represented: about 1.2% of the library has one in this group of screens. Calls come from the whole dose curve; as a rule, active = well fitted curve in the direction sought with a large enough effect; inconclusive = small, poorly fitted or top-dose-only effect, or another doubt; inactive = no such curve, though single readings can be large; an effect the other way counts as inactive or inconclusive.
SMILES,GLA inh pH 4.5,ERK EGF inh,aGal spleen mod,HttQ103 aggreg,HTT cytoprotect
COc1ccccc1N1CCN(C(=O)c2ccc(CSc3ccccc3)cc2)CC1,-,-,-,22.4µM,.
COC(=O)C1=C(C(=O)OC)[C@@H]2N(C)c3ccc(OC)cc3[C@@]23C[C@@H](C(=O)OC)N(S(=O)(=O)c2ccc(C(F)(F)F)cc2)C3=N1,-,.,-[17.5 µM],.,-[10 µM]
O=C(NCCCc1nc2ccccc2[nH]1)c1ccc(F)cc1,-,-,-,?,0.35µM
CCSc1ccc(C(=O)Nc2cccc(C)n2)cc1[N+](=O)[O-],-,-,-,-,-[10 µM]
C=CCn1c(COc2ccccc2)nnc1SCC(=O)N/N=C/c1ccc(C)cc1,-,.,-,-,-
COc1ccc(-c2cc(C3CCN(c4cc(Cl)nc(N)n4)CC3)[nH]n2)cc1,-,.,-,12.6µM,-
C=CCOn1c(C)c(C(C)=O)c2c3no[n+]([O-])c3ccc21,-,-,-,22.4µM,-[10 µM]
Cc1ccc(C)c(N2CCN(C(=O)Nc3ccc4c(c3)N(C)C(=O)CS4)CC2)c1,-,-,-,22.4µM,-
Cc1cccc(/C=N\NC(=O)c2ccc(Cl)cc2)c1O,-,-,-,0.447µM,-[10 µM]
COc1cccc(/C=N/NC(=O)C[n+]2ccccc2)c1O,-,-,-,-,-[10 µM]
Cn1c(=O)c(=O)n(C)c2cc(S(=O)(=O)N3CCc4ccccc43)ccc21,-,.,-,-,-
CCc1c(C)nc(N)c(C#N)c1-c1ccccc1,-,-,-,-[9.22 µM],-[10 µM]
c1ccc(CNc2ncnc3ccccc23)cc1,-,.,-,4.5µM,-[10 µM]
COc1cccc(/C=N/NC(=O)c2ccc([N+](=O)[O-])cc2Cl)c1O,-,-,-,7.08µM,-[10 µM]
O=C(C[n+]1cccc2ccccc21)c1ccccc1,-,-,-,-,-[10 µM]
O=C(c1ccc(Cl)cc1)N1CCC(O)(CSc2ccc(Cl)cc2Cl)CC1,-,.,-,10µM,-[10 µM]
CC(C)CCC[C@@H](C)[C@H]1CC[C@H]2[C@@H]3CC=C4CC(O)CC[C@]4(C)[C@H]3CC[C@]12C (some centres undefined),.,.,-,.,.
O=C(CSc1nc2ccccc2c(=O)n1-c1ccccc1)N1CCc2ccccc2C1,-,28.2µM,-,?,-[10 µM]
Cc1ccc(S(=O)(=O)N2CCc3nc(COc4ccccc4)c4c(c3C2)CO[C@@H](C)C4)cc1,-,.,-[17.5 µM],.,-[10 µM]
O=S(=O)(NC1CCCC1)c1ccc(S(=O)(=O)N2CCc3ccccc32)cc1,-,-,-,11.2µM,-[10 µM]
CCc1ccc(/C=C/C(=O)c2c(C)cc(C)[nH]c2=O)cc1,-,.,-,25µM,-[10 µM]
COc1cc(NC(=O)c2cc3c(C)nc4ccccc4c3o2)cc(OC)c1OC,-,.,-,?,-
OC(COc1ccc2cc(Br)ccc2c1)CN1CCCC1 (centres undefined),-,.,-,-,-[0.074 µM]
Cc1cc(C)c2ccc(N)nc2c1O,-,.,-,8.9µM,-[1.9 µM]
CN1/C(=C\C(=O)c2cccs2)Sc2ccccc21,-,.,-,16µM,-[10 µM]
SMILES,GLA inh pH 4.5,ERK EGF inh,aGal spleen mod,HttQ103 aggreg,HTT cytoprotect
COc1ccc(O)c(/C=N/NC(=O)CSc2nnc(C)n2-c2ccccc2)c1,-,.,-,7.94µM,-
Cn1c2c(c(=O)n(C)c1=O)C(NC(=O)C(C)(C)C)(C(F)(F)F)C(=O)N2 (centres undefined),-,.,-,-,-
CCCCOc1ccccc1NC(=O)c1scc2c1OCCO2,-,-,-,13µM,-
N=C1/C(=C/c2cccn2Cc2ccc(F)cc2)C(=O)N=C2SC=CN12,-,-,-,0.014µM,-
C=CCNc1ncnc2ccccc12,-,.,-,-,-
COc1ccc(C(=O)C2CCCN(Cc3ccc(C#CCCO)cc3)C2)c(OC)c1 (centres undefined),-,-,-,-[9.22 µM],-[10 µM]
CC(C)(C)c1csc(NC(=O)c2ccc(Cl)s2)n1,-,.,-,8.9µM,-
CCNc1ncc2nc(C)c(=O)n(CCc3ccccc3)c2n1,.,.,-,.,-
COc1cccc(-c2noc(N)c2C#N)c1,-,.,-,11µM,-
CC(C)NC(=O)c1cc(C(=O)c2cc(Cl)ccc2O)coc1=N,-,.,-,7.94µM,-
Cc1cc(C(=O)OCc2nnc(-c3ccccc3)o2)c(C)n1-c1ccccc1,-,.,-,11µM,-
COc1cc2c(cc1O)CCN[C@@]21CS[C@H]2c3c(OC(C)=O)c(C)c4c(c3C(COC1=O)N1C2C2c3c(cc(C)c(OC)c3O)CC([C@@H]1O)N2C)OCO4 (some centres undefined),.,.,.,0.0025µM,-
CC[C@H](C)N,.,.,-,.,.
COc1cccc(/C=N/NC(=O)CSc2nnc(C)n2-c2ccccc2)c1O,-,.,-,7.94µM,-
CCN(CC)S(=O)(=O)c1ccc(Oc2ccc(S(=O)(=O)N(CC)CC)cc2)cc1,-,.,-,2.8µM,-
COC(=O)CNC(c1ccccc1)c1cc(Cl)ccc1NC(=O)c1cccc(Cl)c1 (centres undefined),-,-,-,-,-[10 µM]
COc1ccccc1NS(=O)(=O)c1cccc(NC(=O)Nc2ccc(Cl)cc2)c1,-,28µM,-,?,-
Nc1ncnc2c1ncn2[C@@H]1O[C@H](C(=O)N2CCN(CC(=O)Nc3cccc4c3CNC4=O)CC2)[C@@H](O)[C@H]1O,.,.,-,.,.
CC1(C)Cc2c(c(=S)nc(-c3ccccc3)n2CCCN2CCOCC2)CO1,-,.,-,-,-[0.074 µM]
COc1ccccc1NS(=O)(=O)c1ccc(N/N=C(\C)C(C)C)c([N+](=O)[O-])c1,-,?,-,-,-[10 µM]
Cn1cccc1/C=N/N1CCN(Cc2ccccc2)CC1,-,?,-,-[9.22 µM],-[10 µM]
Cc1nn(-c2ccccc2)c(N)c1N=Nc1ccc(Cl)cc1,-,?,-,3.5µM,-[10 µM]
CCCCCCCCCCCCCCCCCC(=O)NCC(COP(=O)([O-])OCC[N+](C)(C)C)OCC (centres undefined),-,?,-,.,.
O=C(c1ccco1)N1CCC[C@@]2(CCN(c3ncccn3)C2)C1,.,-,-,.,-
CC(=O)c1c(O)c2ccccc2n(C(C)C)c1=O,-,-,-,13µM,-
SMILES,GLA inh pH 4.5,ERK EGF inh,aGal spleen mod,HttQ103 aggreg,HTT cytoprotect
Cc1ccc(Sc2c(O)c3ccccc3n(C)c2=O)cc1,-,-,-,-,.
COc1ccc(-c2cc(C(F)F)n3ncc(C(=O)Nc4c(C)n(C)n(-c5ccccc5)c4=O)c3n2)cc1,-,-,-,-[9.22 µM],-[10 µM]
COC(=O)CNC(c1ccccc1)c1cc(Br)ccc1NC(C)=O (centres undefined),-,-,-,-[9.22 µM],3.2µM
N.N.N.N.N.N.N.N.N.N.N.N.N.N.O.O.[Ru].[Ru].[Ru],.,.,.,.,-[1.9 µM]
COC(=O)c1c(-c2cccc3ccccc23)csc1NC(=O)Cc1ccc(OC)c(OC)c1,-,.,-,12.6µM,-[10 µM]
COc1ccc(OC)c(-c2c3cc(O)c(=O)cc-3oc3cc(O)c(O)cc23)c1,-,25µM,-,5µM,.
CCCn1c(NC(=O)c2cccc(S(=O)(=O)N3CCCC3)c2)nc2ccccc21,-,.,-,11µM,-[0.074 µM]
O=C1c2c(O)cc(O)cc2O[C@@H](c2ccc(O)c(O)c2)[C@H]1O,.,.,.,.,-[1.9 µM]
Cc1ccc2c(n1)sc1c(-c3ccccc3)c(C#N)c(N)nc12,-,.,-,12.6µM,-

# Screening data: PubChem, National Center for Advancing Translational Sciences (NCATS)
